Here are results for 36 compounds from PubChem BioAssay (EPA / NIEHS).

Molecules are shown by their SMILES. Records with an inconclusive call do not appear. Activity calls are given as the source filed them. The calls were made as follows: active = hit-call score of the fitted dose curve at least 0.9, where 1 is the maximum; inconclusive = response in the unintended direction; inactive = score below 0.9.

One may read the AC50 as the concentration giving half of the maximal activity seen.

One experiment deals with Cellular tumor antigen p53 (Homo sapiens) (UniProt P04637). Put plainly: TOX21_p53_BLA_p5_ratio: Tox21 HCT-116 p53 Agonism Beta-lactamase Assay, Ratio, Phase 5 (AID 2283599). A digest of the protocol: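 HCT-116 cells carrying a p53-inducible beta-lactamase reporter were seeded at 4000 cells/well and dosed after 5 h with compound in DMSO (217-fold dilution). After 16 h at 37C, CCF4-AM substrate was added for 2 h, and the 460/530 nm emission ratio was scored as gain-of-signal versus DMSO.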
Sequence of Cellular tumor antigen p53 (Homo sapiens) (P04637 whole entry, looked up): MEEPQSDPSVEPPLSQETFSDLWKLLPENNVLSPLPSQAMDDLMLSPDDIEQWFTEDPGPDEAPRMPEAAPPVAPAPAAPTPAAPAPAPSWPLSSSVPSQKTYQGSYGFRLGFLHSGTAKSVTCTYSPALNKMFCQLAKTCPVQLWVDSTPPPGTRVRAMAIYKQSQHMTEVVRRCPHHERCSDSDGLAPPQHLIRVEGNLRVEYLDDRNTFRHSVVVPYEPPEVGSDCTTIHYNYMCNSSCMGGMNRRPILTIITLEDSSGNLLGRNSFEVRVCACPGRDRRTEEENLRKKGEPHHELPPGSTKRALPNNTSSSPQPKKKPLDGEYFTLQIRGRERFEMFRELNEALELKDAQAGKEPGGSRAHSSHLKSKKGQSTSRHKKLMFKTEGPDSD
As for `CCC(=O)OCc1ccccc1`, the result was inactive. Consider `CCCCCCOC(=O)CCCCC`, for which the result was inactive. On the same count and under the same terms, the same measure for `CC1(C)[C@H]2CC[C@]1(C)[C@H](O)C2`: “inactive”; for `CCOC(=S)SSC(=S)OCC`: “inactive”; for `O=C(Nc1ccccc1)c1cc([N+](=O)[O-])ccc1Cl`: “inactive”. Regarding `C=C(C)C(=O)O[C@H]1C[C@@H]2CC[C@@]1(C)C2(C)C`, the outcome was inactive.

Test system in the next experiment: not listed separately
Put plainly: TOX21_p53_BLA_p5_viability: Viability Assessment in the Tox21 HCT-116 p53 Agonism Beta-lactamase Assay, Phase 5 (AID 2283600). A digest of the protocol: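 Luciferase-coupled ATP quantitation of cells treated for 16 h (37C, 5% CO2) with test chemicals delivered in DMSO via a 217-fold dilution; 4000 cells/well; reagent incubated 30 min at room temperature before luminescence reading.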
As to `C=C[C@@H](C)CCC=C(C)C`, the call was inactive. On the same count and under the same terms, under `CC(C)Oc1ccccc1O` stands “inactive”.

For the compound `CC1=CCC2C(C1)C2(C)C` (stereo not given), the outcome was inactive. For `CN1[C@@H]2CC(OC(=O)[C@H](CO)c3ccccc3)C[C@H]1[C@@H]1O[C@@H]12` (stereo not given in full), the outcome was inactive.

Turning to `CCCCCCCCCCCCCOS(=O)(=O)O`, the concentration at half-maximal activity (AC50) is 66.6 µM (active).

On to `CC(C)(C)NC(N)=O`, for which the compound was called inactive. On the same count and under the same terms, under `OC[C@H]1O[C@H](O[C@]2(CCl)O[C@H](CCl)[C@@H](O)[C@@H]2O)[C@H](O)[C@@H](O)[C@H]1Cl` stands “inactive”; under `CC(C)(N)CO`, “inactive”; under `CCCCNC(=O)NS(=O)(=O)c1ccc(C)cc1`, “inactive”. `CC(C=O)Cc1ccc(C(C)C)cc1` (stereo not given): the compound was called inactive. On the same count and under the same terms, under `CC(=O)c1c(C)cc(C(C)(C)C)cc1C` stands “inactive”; under `CCCCCOC(=O)CCC`, “inactive”; under `CC(O)C(C)O` (stereo not given), “inactive”. Still for that read-out and setting: under `OCC(CO)(CO)COCC(CO)(CO)CO` stands “inactive”. On the same count and under the same terms, under `O=C(O)CCSCCC(=O)O` stands “inactive”; under `CC(=O)Nc1ccc(CC(=O)O)cc1`, “inactive”. Turning to `CC(=O)O[C@H](CC(=O)[O-])C[N+](C)(C)C`, the result was inactive.

`CCCCCC(CO)CCC` (stereo not given): the compound was classed as inactive. For the compound `C=COCCOCCOCCOC=C`, the compound was classed as inactive. Take `CCCCCC(=O)OCCc1ccccc1`: the outcome was inactive.

Take `CC(C#N)(CCC(=O)O)N=NC(C)(C#N)CCC(=O)O` (stereo not given): the outcome was inactive. The same measure, in the same setting: the same measure for `CC(C)=CCCC(C)=CCCC(C)=CCO`: “inactive”; for `CC(C)c1ccc(C(C)C)cc1`: “inactive”. Still for that read-out and setting: the same measure for `Nc1ccc(S(=O)(=O)O)c(N)c1`: “inactive”. As to `COC(C)CCO` (stereo not given), the outcome was inactive. The same measure, in the same setting: under `CCC(=O)OCc1ccccc1` stands “inactive”; under `CC1(C)[C@H]2CC[C@]1(C)[C@H](O)C2`, “inactive”; under `CCOC(=S)SSC(=S)OCC`, “inactive”. The same measure, in the same setting: the same measure for `O=C(O)c1cn(C2CC2)c2cc(N3CCNCC3)c(F)cc2c1=O`: “inactive”. `O=C(Nc1ccccc1)c1cc([N+](=O)[O-])ccc1Cl`: the outcome was inactive.

In the case of `CNCCO`, the compound was classed as inactive.

The next experiment concerns the target Cellular tumor antigen p53 (Homo sapiens) (UniProt P04637). Put plainly: TOX21_p53_BLA_p4_ratio: Tox21 HCT-116 p53 Agonism Beta-lactamase Assay, Ratio, Phase 4 (AID 2283601). A digest of the protocol:
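HCT116 cells carrying an inducible beta-lactamase reporter were plated at 4000 cells/well, rested 5 h, then exposed to compounds in DMSO (217-fold dilution) for 16 h at 37C. CCF4-AM substrate was loaded 2 h at room temperature; 460/530 nm emission ratio scored gain-of-signal versus DMSO.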
`C=C[C@@H](C)CCC=C(C)C`: the result was inactive. On the same count and under the same terms, the same measure for `CC(C)Oc1ccccc1O`: “inactive”; for `CC1=CCC2C(C1)C2(C)C` (stereo not given): “inactive”. As to `CN1[C@@H]2CC(OC(=O)[C@H](CO)c3ccccc3)C[C@H]1[C@@H]1O[C@@H]12` (stereo not given in full), the outcome was inactive.

`CCCCCCCCCCCCCOS(=O)(=O)O`: the AC50 was 83.6 µM (active). Take `CC(C)(C)NC(N)=O`: the outcome was inactive. The same measure, in the same setting: under `OC[C@H]1O[C@H](O[C@]2(CCl)O[C@H](CCl)[C@@H](O)[C@@H]2O)[C@H](O)[C@@H](O)[C@H]1Cl` stands “inactive”; under `CC(C)(N)CO`, “inactive”; under `CCCCNC(=O)NS(=O)(=O)c1ccc(C)cc1`, “inactive”. `CC(=O)c1c(C)cc(C(C)(C)C)cc1C`: the result was inactive. For `CCCCCOC(=O)CCC`, the result was inactive. For `OCC(CO)(CO)COCC(CO)(CO)CO`, the outcome was inactive.

For `CCOc1ccccc1OCC`, the outcome was inactive. Consider `O=C(O)CCSCCC(=O)O`, for which the result was inactive. `CC(=O)Nc1ccc(CC(=O)O)cc1`: the outcome was inactive. `CCCCCC(CO)CCC` (stereo not given): the result was inactive. In the case of `O=C(OCc1ccccc1)C(=O)OCc1ccccc1`, the outcome was inactive. On the same count and under the same terms, the same measure for `C=COCCOCCOCCOC=C`: “inactive”. Take `CC(C#N)(CCC(=O)O)N=NC(C)(C#N)CCC(=O)O` (stereo not given): the outcome was inactive. On the same count and under the same terms, under `CC(C)=CCCC(C)=CCCC(C)=CCO` stands “inactive”. On the same count and under the same terms, under `CC(C)c1ccc(C(C)C)cc1` stands “inactive”; under `Nc1ccc(S(=O)(=O)O)c(N)c1`, “inactive”; under `C=CCOC(=O)CCC1CCCCC1`, “inactive”.

Regarding `CCC(=O)OCc1ccccc1`, the outcome was inactive. Same read-out and setting: the same measure for `CCCCCCOC(=O)CCCCC`: “inactive”. On the same count and under the same terms, under `CCOC(=S)SSC(=S)OCC` stands “inactive”; under `O=C(Nc1ccccc1)c1cc([N+](=O)[O-])ccc1Cl`, “inactive”. On the same count and under the same terms, under `C=C(C)C(=O)O[C@H]1C[C@@H]2CC[C@@]1(C)C2(C)C` stands “inactive”.
